PubChem BioAssay (EPA / NIEHS)
Activity calls are given as the source filed them. How the source made its calls: active means hit-call score of the fitted dose curve at least 0.9, where 1 is the maximum; inactive means score below 0.9.

Key:
Details in all cases: mRNA level, 48 h; actives raise or lower the signal
[1] = read-out: Interleukin 6 (IL6), IL6 (gene 3569); assay: LTEA_HepaRG_IL6: Life Technologies and Expression Analysis (LTEA) Assay for Interleukin 6 (IL6) using HepaRG (AID 2283509)
Method in brief: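 Differentiated human HepaRG cells, plated 48 h then switched to serum-free induction medium, were exposed in duplicate for 48 h to eight half-log concentrations up to 100 uM in 0.5% DMSO. IL6 mRNA measured by qRT-PCR, normalized to ACTB/GAPDH/POLR2A.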

[2] = read-out: Interleukin 6 Receptor (IL6R), IL6R (gene 3570); assay: LTEA_HepaRG_IL6R: Life Technologies and Expression Analysis (LTEA) Assay for Interleukin 6 Receptor (IL6R) using HepaRG (AID 2283510);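 on AC50: TaqMan qRT-PCR signal normalized to ACTB GAPDH and POLR2A housekeeping genes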
Method in brief: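 Differentiated human HepaRG cells, plated 48 h then switched to serum-free induction medium, were dosed in duplicate for 48 h at eight half-log concentrations up to 100 uM in 0.5% DMSO. IL6R mRNA quantified by qRT-PCR, normalized to ACTB/GAPDH/POLR2A; bidirectional fit versus DMSO.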

[3] = read-out: Potassium channel subfamily K member 1 (KCNK1), KCNK1 (gene 3775); assay: LTEA_HepaRG_KCNK1: Life Technologies and Expression Analysis (LTEA) Assay for Potassium channel subfamily K member 1 (KCNK1) using HepaRG (AID 2283511)
Method in brief: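 Differentiated human HepaRG cells in serum-free induction medium were exposed in duplicate for 48 h to 8 half-log concentrations up to 100 uM in 0.5% DMSO. KCNK1 mRNA was measured by TaqMan qRT-PCR, normalized to ACTB, GAPDH and POLR2A, and fitted bidirectionally versus DMSO.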

[4] = read-out: Keratin 19 (KRT19), KRT19 (gene 3880); assay: LTEA_HepaRG_KRT19: Life Technologies and Expression Analysis (LTEA) Assay for Keratin 19 (KRT19) using HepaRG (AID 2283512)
Method in brief: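 Readout is qRT-PCR of KRT19 mRNA, normalized to ACTB, GAPDH and POLR2A, from HepaRG cells treated 48 h with eight-point half-log dilutions topping at 100 uM. Activity in either direction is scored relative to 0.5% DMSO vehicle.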

[5] = read-out: JUN Transcription Factor, JUN (gene 3725); assay: LTEA_HepaRG_JUN: Life Technologies and Expression Analysis (LTEA) Assay for JUN Transcription Factor using HepaRG (AID 2283513)
Method in brief: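 Differentiated HepaRG cells were exposed to chemicals for 48 h in serum-free induction medium, 8 concentrations from 100 uM in half-log steps, 0.5% DMSO vehicle, in duplicate. JUN mRNA was quantified by TaqMan qRT-PCR, normalized to ACTB, GAPDH, POLR2A.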

[6] = read-out: Lipase C (LIPC), LIPC (gene 3990); assay: LTEA_HepaRG_LIPC: Life Technologies and Expression Analysis (LTEA) Assay for Lipase C (LIPC) using HepaRG (AID 2283514)
Method in brief: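 Differentiated human HepaRG cells in serum-free induction medium were exposed in duplicate for 48 h to eight concentrations (top 100 uM, half-log steps, 0.5% DMSO). LIPC mRNA was quantified by TaqMan qRT-PCR, normalized to ACTB, GAPDH and POLR2A, with bidirectional fitting versus DMSO.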

[7] = read-out: Lipoprotein lipase (LPL), LPL (gene 4023); assay: LTEA_HepaRG_LPL: Life Technologies and Expression Analysis (LTEA) Assay for Lipoprotein lipase (LPL) using HepaRG (AID 2283515)
Method in brief: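 Differentiated human HepaRG cells in serum-free induction medium were exposed in duplicate for 48 h to eight half-log concentrations (top 100 uM) in 0.5% DMSO. LPL mRNA was quantified by TaqMan qRT-PCR, normalized to ACTB, GAPDH and POLR2A.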

[8] = read-out: MicroRNA 122 (MIR122), gene 406906; assay: LTEA_HepaRG_MIR122: Life Technologies and Expression Analysis (LTEA) Assay for MicroRNA 122 (MIR122) using HepaRG (AID 2283516); further: the transcript read is the microRNA miR-122
Method in brief: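 Differentiated human HepaRG cells were exposed 48 h in serum-free induction medium to eight half-log concentrations (top 100 uM, 0.5% DMSO). Transcript level was measured by TaqMan qRT-PCR, normalized to ACTB, GAPDH and POLR2A, and fitted bidirectionally versus DMSO.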

[9] = read-out: matrix metalloproteinase-10 (MMP10), MMP10 (gene 4319); assay: LTEA_HepaRG_MMP10: Life Technologies and Expression Analysis (LTEA) Assay for matrix metalloproteinase-10 (MMP10) using HepaRG (AID 2283517)
Method in brief: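 HepaRG, collagen I, ~100,000 cells/well; serum-free induction medium; 48 h exposure, duplicate, 8-pt half-log to 100 uM, 0.5% DMSO. Readout: TaqMan qRT-PCR, normalized to ACTB/GAPDH/POLR2A; bidirectional fit vs DMSO.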

MYC, MYC (gene 4609) = assay: LTEA_HepaRG_MYC: Life Technologies and Expression Analysis (LTEA) Assay for MYC using HepaRG (AID 2283518)
Method in brief: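 Expression changes were scored by TaqMan qRT-PCR with ACTB, GAPDH and POLR2A normalization. Cultures in serum-free induction medium received duplicate 8-point concentration series, highest 100 uM, for 48 h; DMSO (0.5%) served as baseline.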

[10] = read-out: matrix metalloproteinase-3 (MMP3), MMP3 (gene 4314); assay: LTEA_HepaRG_MMP3: Life Technologies and Expression Analysis (LTEA) Assay for matrix metalloproteinase-3 (MMP3) using HepaRG (AID 2283519)
Method in brief: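 Differentiated human HepaRG cells, plated 48 h on collagen I, were exposed in duplicate for 48 h in serum-free induction medium to eight half-log concentrations up to 100 uM in 0.5% DMSO. MMP3 mRNA was quantified by TaqMan qRT-PCR, normalised to ACTB, GAPDH and POLR2A.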

[11] = read-out: Paternally Expressed 10 (PEG10), PEG10 (gene 23089); assay: LTEA_HepaRG_PEG10: Life Technologies and Expression Analysis (LTEA) Assay for Paternally Expressed 10 (PEG10) using HepaRG (AID 2283520)
Method in brief: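 Differentiated HepaRG cells, plated 48 h then switched to serum-free induction medium, were exposed in duplicate for 48 h to eight half-log concentrations topping at 100 uM in 0.5% DMSO. PEG10 mRNA was quantified by TaqMan qRT-PCR, normalised to ACTB, GAPDH and POLR2A.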

[12] = read-out: Protein phosphatase 2A (PPP2R4), PTPA (gene 5524); assay: LTEA_HepaRG_PPP2R4: Life Technologies and Expression Analysis (LTEA) Assay for Protein phosphatase 2A (PPP2R4) using HepaRG (AID 2283522)
Method in brief: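 Differentiated HepaRG cells in serum-free induction medium were exposed in duplicate for 48 h to eight concentrations, top 100 uM with half-log dilutions, in 0.5% DMSO. PPP2R4 mRNA was quantified by TaqMan qRT-PCR, normalized to ACTB, GAPDH and POLR2A.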

[13] = read-out: Phosphatase and tensin (PTEN), PTEN (gene 5728); assay: LTEA_HepaRG_PTEN: Life Technologies and Expression Analysis (LTEA) Assay for Phosphatase and tensin (PTEN) using HepaRG (AID 2283523)
Method in brief: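 Differentiated human HepaRG cells, plated 48 h then switched to serum-free induction medium, were exposed in duplicate for 48 h to eight half-log concentrations up to 100 uM in 0.5% DMSO. PTEN mRNA measured by TaqMan qRT-PCR, normalized to ACTB/GAPDH/POLR2A, bidirectional fit versus DMSO.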

[14] = read-out: solute carrier (SLC22A1), SLC22A1 (gene 6580); assay: LTEA_HepaRG_SLC22A1: Life Technologies and Expression Analysis (LTEA) Assay for solute carrier (SLC22A1) using HepaRG (AID 2283524)
Method in brief: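 Human HepaRG cells were plated 48 h, switched to serum-free induction medium, then exposed in duplicate for 48 h to 8-point half-log series from 100 uM in 0.5% DMSO. SLC22A1 mRNA measured by qRT-PCR, normalized to ACTB/GAPDH/POLR2A, fitted bidirectionally versus DMSO.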

[15] = read-out: Pyruvate Dehydrogenase Kinase 4 (PDK4), PDK4 (gene 5166); assay: LTEA_HepaRG_PDK4: Life Technologies and Expression Analysis (LTEA) Assay for Pyruvate Dehydrogenase Kinase 4 (PDK4) using HepaRG (AID 2283525)
Method in brief: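 Differentiated human HepaRG cells, pre-cultured 48 h, were exposed in duplicate for 48 h in serum-free induction medium to eight half-log concentrations up to 100 uM in 0.5% DMSO. PDK4 mRNA was quantified by qRT-PCR, normalized to ACTB, GAPDH and POLR2A, bidirectional fitting versus DMSO.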

[16] = read-out: NAD(P)H dehydrogenase [quinone] 1 (NQO1), NQO1 (gene 1728); assay: LTEA_HepaRG_NQO1: Life Technologies and Expression Analysis (LTEA) Assay for NAD(P)H dehydrogenase [quinone] 1 (NQO1) using HepaRG (AID 2283526)
Method in brief: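 Differentiated HepaRG cells, plated 48 h and then switched to serum-free induction medium, were exposed in duplicate for 48 h to 8-point half-log concentrations up to 100 uM in 0.5% DMSO. mRNA measured by qRT-PCR, normalized to ACTB, GAPDH, POLR2A; bidirectional fit versus DMSO.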

[17] = read-out: Nuclear factor erythroid 2-related factor 2 (Homo sapiens) (UniProt Q16236); assay: LTEA_HepaRG_NFE2L2: Life Technologies and Expression Analysis (LTEA) Assay for Nuclear factor erythroid 2-related factor 2 (NFE2L2) Transcription Factor using HepaRG (AID 2283527)
Method in brief: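 Differentiated human HepaRG cells in serum-free induction medium were exposed for 48 h to eight concentrations (top 100 uM, half-log dilutions, 0.5% DMSO), in duplicate. NFE2L2 mRNA was quantified by TaqMan qRT-PCR, normalized to ACTB, GAPDH and POLR2A, with bidirectional fitting versus DMSO.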

[18] = read-out: Nuclear factor NF-kappa-B p105 subunit (Homo sapiens) (UniProt P19838); assay: LTEA_HepaRG_NFKB1: Life Technologies and Expression Analysis (LTEA) Assay for Nuclear Factor Kappa B Subunit 1 (NFKB1) using HepaRG (AID 2283521);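 further: TaqMan qRT-PCR transcript normalised to ACTB GAPDH and POLR2A housekeeping genes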
Method in brief: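 Differentiated human HepaRG cells were exposed for 48 h in serum-free induction medium to eight concentrations (top 100 uM, half-log steps, 0.5% DMSO), in duplicate. NFKB1 mRNA was measured by TaqMan qRT-PCR, normalized to ACTB/GAPDH/POLR2A, and fitted bidirectionally against DMSO.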

Measured: AC50

Sequence of Nuclear factor erythroid 2-related factor 2 (Homo sapiens) (Q16236 whole entry, looked up): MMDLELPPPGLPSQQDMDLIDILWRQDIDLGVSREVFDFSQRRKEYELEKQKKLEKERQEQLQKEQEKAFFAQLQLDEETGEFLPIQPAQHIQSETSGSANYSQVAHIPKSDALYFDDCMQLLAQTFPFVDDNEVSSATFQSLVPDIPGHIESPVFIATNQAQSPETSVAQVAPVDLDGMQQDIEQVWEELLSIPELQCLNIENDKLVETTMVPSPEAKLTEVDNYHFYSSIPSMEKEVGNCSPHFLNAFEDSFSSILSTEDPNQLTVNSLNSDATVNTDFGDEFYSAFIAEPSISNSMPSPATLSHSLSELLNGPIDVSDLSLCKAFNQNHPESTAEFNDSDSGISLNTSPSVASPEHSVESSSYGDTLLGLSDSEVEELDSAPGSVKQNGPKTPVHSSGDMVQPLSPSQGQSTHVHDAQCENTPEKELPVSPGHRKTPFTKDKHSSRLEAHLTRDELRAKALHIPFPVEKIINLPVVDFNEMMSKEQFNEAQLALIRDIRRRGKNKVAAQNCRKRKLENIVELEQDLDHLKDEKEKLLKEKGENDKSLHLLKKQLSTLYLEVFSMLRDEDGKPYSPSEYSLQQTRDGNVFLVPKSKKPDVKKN
Sequence of Nuclear factor NF-kappa-B p105 subunit (Homo sapiens) (P19838 whole entry, looked up): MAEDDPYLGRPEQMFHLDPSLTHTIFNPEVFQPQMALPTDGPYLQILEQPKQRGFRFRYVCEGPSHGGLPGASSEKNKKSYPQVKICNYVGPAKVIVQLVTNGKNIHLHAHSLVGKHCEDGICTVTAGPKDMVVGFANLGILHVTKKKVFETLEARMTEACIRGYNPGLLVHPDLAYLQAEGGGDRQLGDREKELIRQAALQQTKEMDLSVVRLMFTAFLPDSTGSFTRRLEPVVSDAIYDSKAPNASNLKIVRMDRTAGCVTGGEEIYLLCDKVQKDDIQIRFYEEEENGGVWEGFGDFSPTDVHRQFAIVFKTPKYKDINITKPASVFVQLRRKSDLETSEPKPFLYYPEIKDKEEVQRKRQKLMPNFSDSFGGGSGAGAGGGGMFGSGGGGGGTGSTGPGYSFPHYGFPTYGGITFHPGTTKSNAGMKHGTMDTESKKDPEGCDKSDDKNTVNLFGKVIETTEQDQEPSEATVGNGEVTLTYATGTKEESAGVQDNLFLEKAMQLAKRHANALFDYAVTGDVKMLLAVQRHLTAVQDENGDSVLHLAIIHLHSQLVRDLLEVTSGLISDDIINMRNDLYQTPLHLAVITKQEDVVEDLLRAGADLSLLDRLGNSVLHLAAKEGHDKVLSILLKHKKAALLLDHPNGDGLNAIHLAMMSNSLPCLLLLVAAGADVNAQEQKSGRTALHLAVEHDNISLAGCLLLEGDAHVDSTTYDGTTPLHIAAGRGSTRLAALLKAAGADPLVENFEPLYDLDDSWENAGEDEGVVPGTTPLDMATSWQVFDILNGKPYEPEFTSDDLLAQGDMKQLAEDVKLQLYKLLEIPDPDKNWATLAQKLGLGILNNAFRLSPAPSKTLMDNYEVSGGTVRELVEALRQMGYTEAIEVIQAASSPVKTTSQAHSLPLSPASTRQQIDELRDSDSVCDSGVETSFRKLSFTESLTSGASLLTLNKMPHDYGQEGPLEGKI

CC=Cc1ccc(O)c(OC)c1
inactive: [1] | [2] | [3] | [4] | [5] | [6] | [7] | [8] | [9] | MYC, MYC (gene 4609) | [10] | [11] | [12] | [13] | [14] | [15] | [16] | [17]

COc1cc(S(=O)(=O)O)c(C)cc1N=Nc1c(O)ccc2cc(S(=O)(=O)O)ccc12
inactive: [1] | [3] | [4] | [5] | [6] | [7] | [8] | [9] | MYC, MYC (gene 4609) | [10] | [11] | [12] | [13] | [14] | [15] | [16] | [17]

Cc1cccc(C)c1O
inactive: [1] | [3] | [4] | [5] | [6] | [7] | [8] | [9] | MYC, MYC (gene 4609) | [10] | [11] | [18] | [12] | [13] | [14] | [15] | [16] | [17]

Oc1ccc2ccccc2c1N=Nc1ccccc1
inactive: [1] | [3] | [5] | [9] | [10] | [18] | [12] | [13] | [16]
active: [2] 15.7 µM | [4] 3.66 µM | [6] 11.8 µM | [7] 1.7 µM | [8] 9.92 µM | MYC, MYC (gene 4609) 6.08 µM | [11] 19 µM | [14] 10.5 µM | [15] 4.28 µM | [17] 1.5 µM
